The experiment has as its system VDR:RXRa (NR concentration 270 nM, RXRa partner concentration 90 nM). As to the kind of experiment: PBM binding z-score (relative to random genomic background probes); higher = stronger binding; sequences stand for … in GC…GCGATTGACAGCGTAGAATGAAGG
How it is done: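 Protein-binding microarray (Agilent 4x180K custom design, double-stranded 60-nt probes: 5' GC cap, 34-nt variable region, 24-nt constant primer region; full probe sequence given). Purified or IVT nuclear receptor:RXRα heterodimers (3:1 NR:RXRα, mostly 270:90 nM) or homodimers were incubated for 1 h in PBS with 2% milk and no ligand, then detected with Alexa488 antibodies. Fluorescence from o1-orientation probes (~5 replicates averaged) was converted to z-scores against 500 random hg19 background probes. Variable regions are seed direct-repeat (DR0–DR5) sites, all their single-nucleotide variants and half-site ablations.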
CAAACTAGGCCACCGGAAGGTCAAAGTCCGCATG registered a PBM binding z-score of 3.2.
For ATATGAAGGTTACATCCGGGTCATTCAGGCTATG, the PBM binding z-score is 4.85.
The value for CAAACTAGGTCACAGGAAGGTCAAAGTCCGCATG was 5.74; that for CGTCCTAGGTCAAAGGTCAGTGAAGAGATGACGG was 5.56.
The value for TAGCCTGGGTCATGGGCCAGTATACCACGCGAAC was 1.82; that for GCTTGTAGATCAAGGGTAAGAAAGACTAAGCTAA was -0.559.
The same measure for TCGAGTAGGTTATCAATGGGGCATTCAGCTTTCT: 0.361; for ACTCGGAGGACAAAGGACAGAGCTACGCCAGTGA: -0.523.
TTACCAAGGTGAAGGTCGTTGCTCCCTCTGTAGA: the PBM binding z-score stood at 1.36.
The value for AGAACGAGGGCACGGTGAGTTGATAGCAGAGTAG was 2.56.
The value for ATCGAAAGGTCGAGGTGATTATAGAGAAAGGGAA was 2.43; that for GGAACCAGGGCAAGTTGATAGCAGAGTTTGATGG was 0.319; that for TAGTCTAGGTCATGGGCCAGTATACCACGCGAAC was 2.13.
The same measure for AATACAGGGTCACTAGGCCGGAGTAGGTACGAAT: 4.11; for ACTATTAGTTGAGACGAGGGCAAACGATAGGTTG: 0.775; for ATATGTAGGTTAGCTAGGGTCATTCAGACTAGGC: 5.2.
Sequence GATACAGGGTCAAGGCCAGACTACGCGTATTGAT gave a PBM binding z-score of 4.28.
CCAGACAGGTGAGAAGGTAAGTCAGCCTCGATTA: the PBM binding z-score is -0.106.
Regarding TTACCAAGGTGAGCTGAGGTCGTTGCTCCAACTC, the PBM binding z-score came out at 4.1.
The same measure for TCATATAGGTAAAGGGTGAAAGTCGGTGTGGTAA: 1.17.
In the case of CCTCGGGGGACAGAAGGTCAGAGCTGTCCGCTTT, the PBM binding z-score came to 2.3.
The value for GTTGCTAGGTCAGGTTGGTCAGCTAACGGGTACG was 0.892.
Take CCGGGTAGGTTATGGGGCATTCAGGCAACGGTGA: the PBM binding z-score is 0.056.
As to ACTAGCAGGCCTAGTTTGGGTCACTCAAACAAAG, the PBM binding z-score is -0.0369.
The sequence AGAATGAGGTTACCAAAGATCAGCGAAACGCTTG displayed a PBM binding z-score of 1.33.
In the case of TGAATCAGGTTATAAGATCAGGGAACGTTGCAAA, the PBM binding z-score is -0.0764.
The value for CCGACTGGGGCATAAAGTTACCATAAGCCAGCCC was -0.432; that for GGAACGATGGCATTCGAGTTGATAGCATGGCGAT was -0.32.
The value for TCATTTAGGTAAATGCTAGGTGAAAGTCCGATCT was 0.573; that for GCTAGCAGGCCATCTGGGTCACTCAATGACGGGC was 1.04; that for ATCTCTAGGTAAAGTACAGTGAAAGATCGATAGA was -0.177.
In the case of ATCTCTAGGTACAGTTCAGTGAAAGATCGATAGA, the PBM binding z-score came to 1.12.
The sequence AGAATGAGGTTATTAAGATCAGGGCATTGCGGTC registered a PBM binding z-score of 3.01.
Take ACTAGCAGGCCAGGTTTGGGTCACTCAAACAAAG: the PBM binding z-score worked out at 0.437.
TAGCCTAGGTCATCCGGGCCAGTATAGTGTCGGC had a PBM binding z-score of 3.81.
The same measure for GCTTGTAGATTAAGGTTAAGAAAGACTAAGCTAA: 0.125.
The value for GGAACGAGGGCCTTCGAGTTGATAGCATGGCGAT was -0.0234.
The same measure for GCTTACGGGTCAGAGGTTATAGCATGAATAGAAT: 3.48; for CCGACTGGGGCAAGGTTACCCTAACGCACAGCCA: 0.016; for TCATATAGGTAATACAGGTGAAGGTCGGCATCTA: 1.62.

Values taken from the supplement of paper PMC6555819.
